# The supplement of paper PMC6555819
# Columns and labels:
# Assay in all cases: PBM binding z-score (relative to random genomic background probes); higher = stronger binding; sequences stand for … in GC…GCGATTGACAGCGTAGAATGAAGG
# [1] = test system: FXR:RXRa (NR concentration 270 nM, RXRa partner concentration 90 nM)
# Procedure, shortened: (§1)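 For binding z-scores, the reference was random background probes on custom Agilent 4×180K protein-binding microarrays. These arrays were incubated 1 h with ligand-free nuclear receptor dimers in PBS pH 7.4, 2% milk, 0.02% Triton X-100, 1 mM DTT, 0.2 mg/mL BSA and 0.4 mg/ml salmon testes DNA. Fluorescence was scanned after antibody detection of each partner (one per run) and regression-normalized.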
# [2] = test system: LXRa:RXRa (NR concentration 270 nM, RXRa partner concentration 90 nM)
# Procedure, shortened: as §1
# [3] = test system: LXRa homodimer (NR concentration 270 nM)
# Procedure, shortened: as §1
# [4] = test system: LXRb:RXRa (NR concentration 270 nM, RXRa partner concentration 90 nM)
# Procedure, shortened: as §1
# [5] = test system: LXRb homodimer (NR concentration 270 nM)
# Procedure, shortened: as §1
# [6] = test system: PPARa:RXRa (NR concentration 270 nM, RXRa partner concentration 90 nM)
# Procedure, shortened: as §1
# [7] = test system: PPARg:RXRa (NR concentration 180 nM, RXRa partner concentration 90 nM)
# Procedure, shortened: as §1
# [8] = test system: PPARg:RXRa 270nM:90nM, anti-RXR (NR concentration 270 nM, RXRa partner concentration 90 nM)
# Procedure, shortened: as §1
# [9] = test system: PPARg:RXRa 30nM:10nM, anti-RXR (NR concentration 30 nM, RXRa partner concentration 10 nM)
# Procedure, shortened: as §1
# [10] = test system: PPARg:RXRa 90nM:30nM, anti-RXR (NR concentration 90 nM, RXRa partner concentration 30 nM)
# Procedure, shortened: as §1
# [11] = test system: PPARg:RXRa DBDmut IVT, anti-RXR (DBD mutation: RXRa K156A/R161A, NR concentration 270 nM, RXRa partner concentration 90 nM)
# Procedure, shortened: as §1
# [12] = test system: PPARg:RXRa IVT, anti-PPARg (NR concentration 270 nM, RXRa partner concentration 90 nM)
# Procedure, shortened: as §1
# [13] = test system: PPARg DBDmut:RXRa IVT, anti-PPARg (DBD mutation: PPARg1 K132A/R137A, NR concentration 270 nM, RXRa partner concentration 90 nM)
# Procedure, shortened: as §1
# [14] = test system: PPARg DBDmut IVT, anti-PPARg (DBD mutation: PPARg1 K132A/R137A, NR concentration 270 nM)
# Procedure, shortened: as §1
# [15] = test system: PPARg homodimer (NR concentration 180 nM)
# Procedure, shortened: as §1
# [16] = test system: PXR:RXRa (NR concentration 270 nM, RXRa partner concentration 90 nM)
# Procedure, shortened: as §1
# [17] = test system: PXR homodimer (NR concentration 270 nM)
# Procedure, shortened: as §1
# [18] = test system: RARa:RXR (NR concentration 270 nM, RXRa partner concentration 90 nM)
# Procedure, shortened: as §1
# [19] = test system: RARa homodimer (NR concentration 270 nM)
# Procedure, shortened: as §1
# [20] = test system: RARb:RXRa (NR concentration 270 nM, RXRa partner concentration 90 nM)
# Procedure, shortened: as §1
Sequence,PBM binding z-score [1],PBM binding z-score [2],PBM binding z-score [3],PBM binding z-score [4],PBM binding z-score [5],PBM binding z-score [6],PBM binding z-score [7],PBM binding z-score [8],PBM binding z-score [9],PBM binding z-score [10],PBM binding z-score [11],PBM binding z-score [12],PBM binding z-score [13],PBM binding z-score [14],PBM binding z-score [15],PBM binding z-score [16],PBM binding z-score [17],PBM binding z-score [18],PBM binding z-score [19],PBM binding z-score [20]
AGTCAAAGTTCAGGACGAGGTAACGAAAAGCACG,4.17,3.54,0.921,1.92,0.307,3.39,4.87,5.02,2.18,4.04,0.0438,2.03,0.538,0.477,1.63,2.75,1.22,2.71,0.551,4.3
CAGCCTAGGTCAGGGCCGGTATAGGAGGAACGTT,1.62,0.777,-0.703,0.466,-1.51,1.97,0.482,0.692,-0.326,-0.0222,0.942,1.52,-0.778,-1.19,0.324,0.229,-0.999,0.69,-0.753,3.33
TCATATAGGTAAAAGGTGAACGTCGGTGTGGTAA,2.13,2,0.308,1.96,0.0983,5.54,9.49,8.84,8.77,9.46,5.71,5.6,1.12,1.53,1.65,1.86,0.862,2.9,1.07,2.15
AGCTCTAGGTAAAGATAGTTCAGTGAATGCAAAT,-0.108,3.76,0.0998,0.693,-0.0126,0.354,0.0941,0.135,-0.22,-0.0707,2.67,1.19,0.745,0.441,0.456,0.84,0.602,0.3,1.11,0.525
CAAACTAGGTCAAGGACAGTGAATCTCCGCACGC,3.5,2.6,0.383,1.84,0.431,4.98,7.68,6.71,4.3,6.04,8.06,8.33,5.83,2.41,2.39,1.42,0.22,2.41,1.49,4.06
TCACCAAGGTGAGCTGAGGTCGTTGATCCAACTC,1.24,0.999,-0.747,0.743,-1.63,1.6,0.00194,1.01,0.915,0.958,1.73,1.53,-0.807,-0.69,0.0757,5.13,-0.0817,2.65,-0.943,1.61
CCGACTGGGGCAAGGTTACCAAAACGCACAGCCA,0.221,0.494,-0.00504,0.617,-1.39,2.07,2.78,3.62,1.01,2.6,3.12,3.53,-0.395,-0.973,0.0774,0.341,-0.627,1.09,-0.287,1.73
CGTCCAAGGTCAGAGAGGTCAGTGAGTGCCGAGT,6.29,5.06,3.37,4.79,0.412,5.19,3.71,4.4,0.893,2.59,2.89,3.66,-0.0729,-0.219,3.93,6.23,12.6,5.43,2.9,5.37
ACATGTAGGTTACATCCGGGTCATTCAGGCTATG,2.53,4.55,1.49,3.15,1.14,4.15,4.27,3.99,1.47,2.91,6.27,6.09,4.52,4.01,3.27,3.95,2.86,3.98,0.622,2.43
TTACCAAGGTGAGCTGCGGTCGTTGATCCAACTC,0.391,0.351,-0.281,-0.0836,-1.32,0.597,-0.444,-0.0826,-0.536,-0.439,0.329,1.64,0.125,-0.586,-0.584,1.38,-0.459,0.61,-0.775,1.07
CCTATTAGTTGACCATAAGGGCAATCGAAGCTCG,0.68,0.259,0.71,0.623,0.695,0.456,0.434,0.366,0.122,0.461,0.549,0.361,0.362,0.72,1.56,0.609,0.878,0.531,2.18,1.38
ATATGTAGGTTAAGGGTGATTCAGGTTGGTTCGC,0.984,1.63,0.808,1.73,0.807,4.98,9.36,8.2,8.53,9.45,7.67,6.98,1.59,1.38,3.75,1.63,1.19,1.72,1.64,1.54
ACTAGTTGGTCAGCTGAGGTCTCACACAATTCGG,0.132,-0.314,-0.301,-0.188,-0.19,0.142,0.384,0.246,-0.202,0.00207,1.19,0.901,0.251,0.203,0.325,0.286,-0.249,0.165,0.106,1.05
TAGCCTAGGTCATTGGGGCAGTATAGTACGCATC,4.67,3.57,1.22,3.42,0.997,4.2,4.24,4.06,1.15,3.06,3,4.45,0.832,0.251,1.66,1.89,0.425,2.52,0.554,3.83
CGAACTAGGTCAAGTACAGTGAATCTCCGCACGC,4.5,2.83,0.474,2.32,0.607,4.85,7.57,6.29,4.41,5.92,8.4,8.26,1.96,1.97,2.76,1.8,0.0981,2.37,0.517,4.19
CTCGAAAGGTCGGGCTCAGGTGAGTATACCAAAC,3.1,2.11,-0.238,1.9,0.116,3.25,0.671,1.88,-0.168,0.853,0.601,1.13,0.0395,-0.176,1.13,1.64,-0.297,2.71,0.232,3.36
TCTCTGAGGACACGAAGGTCAGAGCTTTCCAGAG,2.1,1.06,0.117,0.798,-0.338,2,0.595,2.08,2.59,2.22,1.47,1.68,0.539,-0.166,0.898,2.18,1.25,2.04,-0.145,3.29
GCTGCTAGGTCAGGTGGGTCAGCTAACGGGTACG,1.62,1.2,-0.394,0.981,-0.0608,2.34,1.65,1.61,-0.279,0.851,2.85,3.22,0.103,-0.61,1.05,1.28,-0.409,1.66,-0.0518,3.56
CGTCAAAGTTCTACTAAGGTAACGTAAAGCACGC,1.91,-0.151,-0.14,0.0598,-0.14,0.277,0.459,0.289,0.196,0.185,0.0553,0.848,0.246,0.834,0.249,0.134,-0.028,0.398,-0.131,0.603
AGTCAAAGTTCATCTAGGTAACGTTAGATATGCT,6.45,6.1,5.46,3.96,1.99,4.88,6.36,6.31,3.3,5.58,1.25,3.81,1.67,1.07,2.67,5.32,7.67,4.08,0.982,5
CATTACGGGTCAAGGTTATAGCACGGGTGGTACG,5.89,5.21,1.53,3.61,1.18,5.27,5.67,5.45,2.22,4.39,3.5,4.53,0.969,1.08,2.26,3.72,0.701,4.69,1.58,4.43
CAGCCTAGGTCAGGGGCAGTATAGGAGGAACGTT,2.14,1.38,-0.331,1.27,-0.805,2.38,1.3,1.75,0.184,0.954,1.2,1.71,-0.201,-0.982,1.41,0.677,-0.048,1.33,0.0151,3.5
TATGCTAGGTCAACGATGGTCAGCTAATCTGCTA,3.36,4.53,2.1,2.25,0.889,3.37,2.89,2.78,0.716,1.87,2.97,3.84,1.31,1.14,1.14,1.77,-0.438,2.6,-0.282,3.96
AGAATGAGGTTAAGATCAGGCAAACAGAATACAT,2.11,5.61,-0.312,2.82,-0.408,3.45,2.21,2.38,0.95,1.63,2.85,2.81,0.992,0.64,0.518,1.33,-0.00329,2.09,0.263,1.92
CGAACTACGTCAAGGACAGTGAATCTCCGCACGC,-0.000991,-0.458,0.0307,-0.729,-0.268,-0.387,0.65,-0.549,-0.403,-0.799,-0.146,-0.464,-0.384,-0.387,-0.76,-0.445,0.128,-0.00341,-0.551,0.27
TCATATAGGTATACAGGTGAAAGTCCGTAAGTTA,1.01,1.13,0.26,1.2,0.257,1.9,2.4,3.24,3.8,3.58,2.8,2.54,0.449,1.54,1.33,0.873,0.816,1.03,1.2,0.603
TCTCGGAGGACACGAAAGGTCATAGCTCGACATC,4.39,5.36,5.67,4.45,0.51,4.49,2.19,3.86,3.01,3.37,2.17,2.14,1.29,0.408,3.48,5.31,1.81,5.39,1.62,4.26
CCTTACGGGTCAAGGTTCTAGCACGGGTGGTACG,5.14,3.35,-0.039,2.64,-0.204,4.86,4.7,5.18,2.28,4.24,1.5,3.25,0.0121,-0.395,2.56,2.98,-0.35,3.97,0.251,4.05
